Screens from PubChem.
Only some compounds are listed: those with a hit (about 11% of all), similar ones and a draw of the others.
JMJD2A Tudor – blocks the human JMJD2A Tudor domain | O75164 | AlphaScreen JMJD2A-Tudor / H3K4me3 peptide binding | Potency, µM (titrated, usually from 114 µM), inactives show top-dose activity change, negative = inhibition, actives largely listed as inhibitors | 4.4% of 390,000 active | AID 504339; note: % is set by controls: 0 for no effect and ±100 for the full control effect; nearly all actives have a fitted effect of over 50% in size
BAZ2B inh – BAZ2B (human) inhibition. 4.4% of 360,000 active. Q9UIF8. AlphaScreen BAZ2B-H3K14Ac peptide displacement. Potency, µM (titrated, usually from 114 µM), for inactives: at the top dose activity change, negative = inhibition, actives largely listed as inhibitors; note: % is set by controls: 0 for no effect and ±100 for the full control effect; nearly all actives have a fitted effect of over 60% in size
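Inhibition is scored as reduced AlphaScreen emission. The BAZ2B/b-H3(5-23)K14Ac complex (50 nM each) in PBS pH 7.4, 0.01% Tween-20 meets compound (up to 110 uM) for 30 min at RT before bead addition.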
HP1b binding inh – HP1-beta chromodomain-methylated histone interaction inhibition; P83916; AlphaScreen HP1-beta / biotin-H3K9me3 peptide binding; Potency, µM (top dose mostly 114 µM), inactives show at the top dose activity change, negative = inhibition, most hits filed as inhibitors; 0.56% of 390,000 active; note: nearly all actives have a fitted effect of over 70% in size
Target sequence (P83916 whole entry, looked up): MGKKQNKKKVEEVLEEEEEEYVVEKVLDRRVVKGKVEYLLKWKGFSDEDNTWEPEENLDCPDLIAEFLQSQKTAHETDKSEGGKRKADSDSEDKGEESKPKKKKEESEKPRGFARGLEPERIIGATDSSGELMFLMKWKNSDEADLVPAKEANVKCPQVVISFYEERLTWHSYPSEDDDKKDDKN
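HP1-beta protein (50 nM final) preincubated 30 min at room temperature with biotinylated H3(1-18)K9me3 peptide (50 nM) in PBS pH 7.4, 0.01% Tween-20, then compound added for 30 min. AlphaScreen streptavidin donor/nickel chelate acceptor beads (10 ug/mL final), 30 min dark, luminescence read.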
G9a inh – blocks human histone lysine methyltransferase G9a. Q96KQ7. G9a H3K9 monomethylation, AlphaScreen, 2 h. Potency, µM (top dose mostly 102 µM), without a hit: top-dose activity, negative = inhibition, most hits filed as inhibitors. 8.8% of 350,000 active. AID 504332; note: % is set by controls: 0 for no effect and ±100 for the full control effect; nearly all actives have a fitted effect of over 75% in size
Target sequence (Q96KQ7 913-1193 limits assumed): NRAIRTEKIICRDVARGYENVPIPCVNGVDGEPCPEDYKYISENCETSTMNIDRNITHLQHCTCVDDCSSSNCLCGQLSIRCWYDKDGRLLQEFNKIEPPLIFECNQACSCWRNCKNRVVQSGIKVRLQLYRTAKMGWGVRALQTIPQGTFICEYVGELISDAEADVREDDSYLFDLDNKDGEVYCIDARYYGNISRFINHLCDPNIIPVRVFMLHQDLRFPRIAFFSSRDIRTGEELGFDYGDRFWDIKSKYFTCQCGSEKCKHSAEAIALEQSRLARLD
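Enzyme 20 nM + cpd, 15 min RT; add b-H3K9 pep 500 nM / SAM 20 uM; 2 h RT; anti-H3K9me1 Ab 0.5 ug/mL + SA donor / anti-rabbit acceptor beads 20 ug/mL each, 10 min; AlphaScreen read.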
PLK1 PBD inh – inhibitors of human PLK1 polo-box domain binding; P53350; Plk1 PBD binding of FITC phosphopeptide, fluorescence polarization; Potency, µM, for the others: max response, negative = inhibition, most hits filed as inhibitors; 2.8% of 360,000 active; AID 720504; note: series mostly up to about 57 µM; % is set by controls: 0 for no effect and ±100 for the full control effect; nearly all actives have a fitted effect of over 65% in size
VDR inh – vitamin D3 receptor (human) inhibition. 0.93% of 400,000 active. AID 504847. Potency, µM, without a hit: max response, negative = inhibition, most hits filed as inhibitors. P11473. VDR-SRC2-3 peptide fluorescence polarization, 2 h; note: % is set by controls: 0 for no effect and ±100 for the full control effect
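The screen uses fluorescence polarization to detect compounds that interfere with recruitment of the SRC2-3 coactivator peptide to VDR; plates are read after 2 h at room temperature.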
The depositor's hits bear a star; u = inconclusive; x = not tested or not shown; [ ] = remark or other dose. Calls come from the whole dose curve; as a rule, active = well fitted curve in the direction sought with a large enough effect; inconclusive = small, poorly fitted or top-dose-only effect, or another doubt; inactive = no such curve, though single readings can be large; an effect the other way counts as inactive or inconclusive. Potency is the fitted concentration of half-maximal effect.

SMILES	JMJD2A Tudor	BAZ2B inh	HP1b binding inh	G9a inh	PLK1 PBD inh	VDR inh
CCOn1c(=O)c(-c2ccc(C)cc2)[n+]([O-])c2ccccc21	-1%	0%	26%	7%	6%	14%
CCCC(=O)Nc1ccc2nc(SCCOc3ccccc3)sc2c1	-9%	u	47%	6%[59 µM]	x	-6%
COc1cc2cc(C(=O)N/N=C/c3ccccc3Cl)[nH]c2cc1OC	u	-17%	4%	14%	-3%	10%
COc1cccc(CN2CCC(N(CCc3ccccc3)Cc3ccccc3)CC2)c1OC	0.89µM*	50µM*	u	8.9µM*	-9%	4%
CCOn1c(=O)c(-c2ccc(Cl)cc2)[n+]([O-])c2ccccc21	u	39%	-8%	-22%	21µM*	u
CC(C)c1c(C(=O)N/N=C/C=C/c2ccccc2)nnn1-c1nonc1N	18%	-16%	59%	64%	7%	9%
O=C(Nc1cccc(-c2cn3c(n2)SCC3)c1)c1ccc(Br)o1	-12%	56µM*	25%	7.9µM*	-7%	11%
O=C(CCCCl)Oc1ccc2cc(-c3ccc4ccccc4n3)c(=O)oc2c1	16%	-3%	26%	8%[59 µM]	-19%	-16%
Cc1nn(-c2ccccc2)c(N)c1N=Nc1ccc2ccccc2c1	40µM*	13µM*	u	40µM*	-7%	-1%
O=C(O)c1ccccc1C(=O)NNc1cccc(Cl)n1	-6%	-21%	20%	45µM*	-8%	-13%
CC(=O)c1ccc(OCC(O)CN2CCN(CCN3C(=O)c4cccc5cccc(c45)C3=O)CC2)cc1 (stereo unspecified)	u	-37%	3%	-23%[59 µM]	-1%	6%
COc1ccccc1C(=O)Nc1cccc(NC(C)=O)c1	-19%	11%	0%	3%[59 µM]	3%	-5%
Cc1cc(N/N=C/c2ccccc2Br)nc2ccccc12	-32%	-3%	27%	31%	0%	-5%
CC(=O)C1=C(O)C(=O)N(CCCn2ccnc2)C1c1ccc(C)cc1 (stereo unspecified)	-26%	u	18%	13%[2.33 µM]	-4%	6%
O=C(COC(=O)c1ncc(Cl)c(Cl)c1Cl)NC1CCCCCC1	-3%	23%	19%	40µM*	-4%	15%
c1ccc(COc2ccc(OCCCCN3CCCCC3)cc2)cc1	7.1µM*	40µM*	-38%	8.9µM*	0%	-3%
Cc1ccc(CSC2=Nc3ccccc3C3=NC(CC(=O)NCc4ccco4)C(=O)N23)cc1 (stereo unspecified)	u	50µM*	9%	u	-21%	0%
C=CCNCCCCOc1ccc(OCC)cc1	-16%	5%	18%	5%[12.7 µM]	-1%	-8%
O=C(NCC1CCCN1S(=O)(=O)c1cccs1)c1cccc(F)c1 (stereo unspecified)	-16%	-18%	31%	8%	-5%	16%
Cc1nc(NC(C)c2ccccc2)c2oc3ccccc3c2n1 (stereo unspecified)	-11%	u	35%	x	-10%	13%
COc1ccccc1CNc1ncnc2ccc(-c3ccc(C(=O)N(C)C)cc3)cc12	x	x	x	-32%[0.501 µM]	x	-7%
Cc1nc(Nc2ccc(C(=O)O)cc2)sc1-c1ccccc1	u	-34%	10%	-39%	-24%	3%
CCCCCC[N+](C)(C)CCSSCC[N+](C)(C)CCCCCC	-24%	-4%	u	u	1.2µM*	8.9µM*
CCn1c(C(C)NC(C)=O)nc2ccccc21 (stereo unspecified)	-4%	9%	36%	20%	1%	0%
O=C(c1ccco1)N1CCN(Cc2cc(=O)oc3cc(O)ccc23)CC1	-10%	-5%	21%	22µM*	-2%	8%
SMILES	JMJD2A Tudor	BAZ2B inh	HP1b binding inh	G9a inh	PLK1 PBD inh	VDR inh
CC1CCN(C(=O)Cn2cc(SCc3cccc(F)c3)c3ccccc32)CC1	24%	2%	38%	7%[59 µM]	x	9%
CCOP(=O)(O)c1ccccc1OCCOCCOc1ccccc1P(=O)(O)OCC	u	u	27%	56µM*	-7%	1%
CC(C)OCC(O)CN1CCN(CCN2C(=O)c3cccc4cccc(c34)C2=O)CC1 (stereo unspecified)	-25%	-19%[57.1 µM]	24%	u	0%	10%
CC(=O)NS(=O)(=O)c1ccc(NC(=O)c2ccccn2)cc1	u	50µM*	29%	50µM*	6%	-4%
Cc1c(C(=O)O)cccc1-c1ccc(/C=N/n2cnnc2)o1	89µM*	79µM*	-6%	35µM*	u	-9%
COc1cc(OC)cc(C(=O)Nc2cccc(N3CCCC3)c2)c1	50µM*	-38%	-17%	3.5µM*	1%	-4%
CCc1nnc(N/N=C/c2c(C)[nH]c3ccccc23)n1N	-31%	45µM*	24%	18µM*	-9%	-20%
Cc1c(S(=O)(=O)N2CCCCC2)c(=O)n(C)c(=O)n1C	-24%	-3%	-2%	0%	-3%	11%
Cc1nnc(SCC(=O)NC(=O)NC(C)(C)C)n1N	u	4%	u	u	27µM*	-18%
COc1cc(/C=C2\SC(=O)N(c3ccc(O)cc3)C2=O)cc(OC)c1OC	-7%	-7%	25%	12%[12.7 µM]	-3%	-6%
COc1ccccc1CCNC(=O)C(=O)NCC(c1cccs1)S(=O)(=O)c1cccs1 (stereo unspecified)	-8%	-9%	19%	6%[59 µM]	x	-5%
O=C(CCN1C(=O)/C(=C/c2ccccc2Cl)SC1=S)Nc1ccccc1C(=O)O	u	35µM*	-10%	25%[2.33 µM]	24µM*	79µM*
O=S(=O)(c1ccccc1)c1nc(-c2ccco2)oc1NCc1ccccc1	-33%	-37%	13%	35µM*	-12%	0%
COc1cc2ccccc2cc1C(=O)NC(=S)Nc1cc(C(=O)O)ccc1C	-24%	u	9%	u	u	2%
CCCCn1nc(C(=O)Nc2ccc(-n3cnnn3)cc2)c2ccccc2c1=O	-6%	1%	34%	13%[12.7 µM]	-2%	4%
CCOc1ccc(C2=Nn3c(nnc3-c3ccco3)SC2)cc1	-16%	-3%	18%	-9%	-11%	-9%
COC(=O)c1ccc(N2CCN(CC(=O)c3ccc(C)cc3)CC2)c([N+](=O)[O-])c1	-32%	x	30%	x	-14%	4%
Cn1c(=O)n(C)c2cc(CNCc3ccc(F)cc3)ccc21	-12%	-12%	61%	-4%[59 µM]	x	22%
Oc1ccc(Nc2nc(-c3ccc(O)cc3)cs2)cc1	u	28µM*	u	u	-13%	-3%
Cc1occc1C(=O)NCCc1ccc(Cl)cc1	-17%	-3%	20%	79µM*	-12%	12%
Cc1ccc(C)c(NC(=O)CN(C)C(=O)/C=C/c2ccco2)c1	-1%	-9%	24%	18%	-2%	-14%
CN(C)c1oc(-c2ccc(Cl)cc2)nc1S(=O)(=O)c1ccccc1	79µM*	u	u	-18%[59 µM]	-20%	u
